Inconclusive results are not listed. The source made the active and inactive calls. Unless noted, calls come from the whole dose curve; as a rule, active = well fitted curve in the direction sought with a large enough effect; inconclusive = small, poorly fitted or top-dose-only effect, or another doubt; inactive = no such curve, though single readings can be large; an effect the other way counts as inactive or inconclusive.

This note sets out measurements from PubChem BioAssay (NCATS).

Test [1] concerns the target Cytochrome P450 3A4 (Homo sapiens) (UniProt P08684). In words: qHTS Assay for Inhibitors and Substrates of Cytochrome P450 3A4 (AID 884). For activity change, negative = inhibition: % is set by controls: 0 for no effect and ±100 for the full control effect. Note: nearly all actives have a fitted effect of over 50% in size. Note: potency is the fitted concentration of half-maximal effect. The procedure, abridged: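 20 nM human CYP3A4 with 25 uM Luciferin-PPXE (at KM) in 200 mM KPO4, preincubated 10 min with compound; NADPH regeneration started a 60 min RT reaction. Luciferin detected by luminescence, normalized to 57 uM ketoconazole as full inhibition.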
(In qHTS, concentration-response curves come from the screen itself.)

Test [2] has the same target. The test can be described thus: qHTS Assay for Activators of Cytochrome P450 3A4 (AID 885). Note: nearly all actives have a fitted effect of over 65% in size. Note: potency is the fitted concentration of half-maximal effect. The procedure, abridged: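 Signal was normalized against complete inhibition by 57 uM ketoconazole. The reaction used 20nM CYP3A4 with 25uM Luciferin-PPXE, 10-min compound preincubation and a 60-min NADPH-supported step at RT.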
Test [3] can be described thus: Confirmation and Secondary Assay for Modulators of Hemoglobin Beta Chain Splicing at IVS2 654 locus (AID 910).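 Note: HeLa cells stably carrying EGFP split by mutant beta-globin IVS2-654 intron; % of control where 0% means no effect.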 A digest of the protocol: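 HeLa cells stably expressing EGFP interrupted by β-globin IVS2-654 intron, seeded overnight in Opti-MEM/2% FCS, then treated 2 days at 37 °C. Restored splicing read as total peak GFP intensity per well by laser scanning cytometry (488 nm excitation, 500–520 nm emission); 500 nM antisense PNA as control.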

The nature of test [4]: qHTS Assay for Lipid Storage Modulators (AID 1519; calls by dose curve; note: potency is the fitted concentration of half-maximal effect; for activity change, negative = inhibition: % is set by controls: 0 for no effect and ±100 for the full control effect). As to conditions: Drosophila S3 cells, BODIPY lipid droplet/cell ratio, laser cytometry, cells loaded with oleic acid; for activity change, negative = inhibition: at 57.5 µM (top of the series). A digest of the protocol: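 Cells seeded at 5,000 per well were treated with compounds over a concentration series and loaded with oleic acid (400 uM, as added). Lipid droplet fluorescence (488 nm excitation, 500-530 nm channel) was read by laser-scanning cytometry and normalized to 20 uM Triacsin C.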

Test [5] is described as follows: Confirmation and Secondary Assay for Modulators of Hemoglobin Beta Chain Splicing at IVS2 705 locus (AID 930).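 Note: HeLa cells stably expressing the EGFP-705 splicing reporter; GFP fluorescence per well restored by corrected splicing of the IVS2-705 intron in EGFP; % of control where 0% means no effect.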 The procedure, abridged:
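First, HeLa EGFP-705 cells are seeded at 500/well in Optimem with 2% FCS and left overnight. Next, compound or DMSO is added for 2 days. Finally wells are laser-scanned and total peak GFP intensity scored.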

Test [6] concerns the target Ubiquitin carboxyl-terminal hydrolase 1 (Homo sapiens) (UniProt O94782). The test can be described thus: Inhibitors of USP1/UAF1: Pilot qHTS (AID 504865).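 Note: rhodamine fluorescence freed from ubiquitin-rhodamine substrate followed over time; top concentration of the series differs between compounds; % is set by controls: 0 for no effect and ±100 for the full control effect; nearly all actives have a fitted effect of over 35% in size.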 A digest of the protocol: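 USP1/UAF1 complex at 1 nM preincubated 15 min at room temperature with compound, then Ub-Rho substrate added at 150 nM final. Fluorescence (480/540 nm) read kinetically in 50 mM HEPES pH 7.8, 0.5 mM EDTA, 1 mM TCEP, 0.1 mg/ml BSA, 0.01% Tween-20.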

Test [7] concerns the target DNA dC->dU-editing enzyme APOBEC-3G (Homo sapiens) (UniProt Q9HC16). In words: qHTS for inhibitors of Vif-A3G interactions: Validation (AID 588379). Note: 0% is about no effect. The procedure, abridged:
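HeLa cells stably expressing Vif and A3G-eYFP, 700 cells/well, incubated overnight at 37 deg C, then exposed to compound overnight at 37 deg C. Inhibition of Vif-mediated degradation read as increased yellow fluorescence (Ex 488/Em 500-530) by laser-scanning cytometry.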

For test [8], the target named is Luciferin 4-monooxygenase (Photinus pyralis) (UniProt P08659). The test can be described thus: Biochemical firefly luciferase enzyme assay for NPC (AID 624030).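 Note: purified P. pyralis luciferase at 10 nM with luciferin and ATP substrate; 0% = DMSO and -100% = full luciferase inhibition by PTC124 control; nearly all actives have a fitted effect of over 70% in size.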 The procedure, abridged:
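Purified P. pyralis luciferase at 10 nM in 50 mM Tris Acetate (final), luminescence read within 5 minutes of enzyme addition to compounds. Activity normalised to PTC124 versus DMSO; concentration-response curves classed by r2, magnitude and activity.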

The mark [9] stands for this setting: measured here: cell count channel max response.
Where [10] appears, read: measured here: lipid channel max response.

Sequence of DNA dC->dU-editing enzyme APOBEC-3G (Homo sapiens) (Q9HC16 whole entry, looked up): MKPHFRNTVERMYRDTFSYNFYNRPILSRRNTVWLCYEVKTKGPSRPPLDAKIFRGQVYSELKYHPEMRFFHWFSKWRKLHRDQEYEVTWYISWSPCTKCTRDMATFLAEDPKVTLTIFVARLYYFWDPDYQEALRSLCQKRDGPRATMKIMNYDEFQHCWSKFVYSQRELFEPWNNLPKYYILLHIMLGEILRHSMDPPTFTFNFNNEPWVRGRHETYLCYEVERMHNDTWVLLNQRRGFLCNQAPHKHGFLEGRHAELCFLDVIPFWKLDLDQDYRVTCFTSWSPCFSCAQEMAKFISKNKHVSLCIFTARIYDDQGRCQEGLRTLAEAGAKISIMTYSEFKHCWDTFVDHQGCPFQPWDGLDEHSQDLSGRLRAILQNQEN
Sequence of Ubiquitin carboxyl-terminal hydrolase 1 (Homo sapiens) (O94782 whole entry, looked up): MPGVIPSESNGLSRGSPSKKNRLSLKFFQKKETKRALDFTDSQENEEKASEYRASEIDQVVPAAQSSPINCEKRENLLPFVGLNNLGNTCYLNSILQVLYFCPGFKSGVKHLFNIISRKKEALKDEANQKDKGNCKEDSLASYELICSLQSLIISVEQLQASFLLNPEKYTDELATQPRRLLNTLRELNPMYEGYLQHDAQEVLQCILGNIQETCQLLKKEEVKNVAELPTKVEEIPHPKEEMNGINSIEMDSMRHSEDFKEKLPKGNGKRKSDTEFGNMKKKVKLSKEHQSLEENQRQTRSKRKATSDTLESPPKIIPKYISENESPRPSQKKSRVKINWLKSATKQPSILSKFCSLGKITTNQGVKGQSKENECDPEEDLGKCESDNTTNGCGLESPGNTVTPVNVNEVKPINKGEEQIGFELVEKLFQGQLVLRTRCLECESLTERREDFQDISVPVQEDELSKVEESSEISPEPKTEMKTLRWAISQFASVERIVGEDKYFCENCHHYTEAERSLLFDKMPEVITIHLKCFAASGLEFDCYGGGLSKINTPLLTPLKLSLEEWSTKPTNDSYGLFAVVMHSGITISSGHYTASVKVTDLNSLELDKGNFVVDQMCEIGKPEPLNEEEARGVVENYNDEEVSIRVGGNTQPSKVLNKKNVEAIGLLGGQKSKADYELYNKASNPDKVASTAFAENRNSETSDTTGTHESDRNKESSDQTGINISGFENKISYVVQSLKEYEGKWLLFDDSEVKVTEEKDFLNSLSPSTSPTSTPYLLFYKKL
Sequence of Cytochrome P450 3A4 (Homo sapiens) (P08684 whole entry, looked up): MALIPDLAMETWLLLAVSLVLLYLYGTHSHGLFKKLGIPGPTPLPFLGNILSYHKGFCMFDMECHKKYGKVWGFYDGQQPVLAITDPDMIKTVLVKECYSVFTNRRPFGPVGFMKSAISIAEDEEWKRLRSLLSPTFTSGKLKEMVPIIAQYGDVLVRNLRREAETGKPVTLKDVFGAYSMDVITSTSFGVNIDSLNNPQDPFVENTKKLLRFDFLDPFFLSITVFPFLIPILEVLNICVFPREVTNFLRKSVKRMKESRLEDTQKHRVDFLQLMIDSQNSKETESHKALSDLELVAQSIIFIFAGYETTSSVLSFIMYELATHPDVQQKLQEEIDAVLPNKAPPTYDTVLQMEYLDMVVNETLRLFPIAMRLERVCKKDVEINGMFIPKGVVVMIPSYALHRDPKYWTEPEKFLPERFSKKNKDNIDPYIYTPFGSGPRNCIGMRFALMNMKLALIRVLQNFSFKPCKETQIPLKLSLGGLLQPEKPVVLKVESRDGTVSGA
Sequence of Luciferin 4-monooxygenase (Photinus pyralis) (P08659 whole entry, looked up): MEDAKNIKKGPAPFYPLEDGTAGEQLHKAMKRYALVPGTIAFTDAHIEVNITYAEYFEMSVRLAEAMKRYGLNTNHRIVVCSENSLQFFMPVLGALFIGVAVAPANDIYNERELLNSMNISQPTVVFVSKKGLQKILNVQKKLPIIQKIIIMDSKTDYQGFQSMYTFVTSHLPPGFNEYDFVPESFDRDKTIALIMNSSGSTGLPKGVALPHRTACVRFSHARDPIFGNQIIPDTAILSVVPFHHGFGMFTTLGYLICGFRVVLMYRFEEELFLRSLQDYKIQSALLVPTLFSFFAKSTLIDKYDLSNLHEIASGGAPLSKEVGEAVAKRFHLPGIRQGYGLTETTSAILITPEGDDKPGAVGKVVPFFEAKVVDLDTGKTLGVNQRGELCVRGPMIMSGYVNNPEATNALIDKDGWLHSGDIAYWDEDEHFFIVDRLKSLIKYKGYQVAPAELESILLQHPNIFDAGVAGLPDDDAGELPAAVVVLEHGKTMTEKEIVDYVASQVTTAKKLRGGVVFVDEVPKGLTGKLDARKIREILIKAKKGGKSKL

On to `Cc1c(S(=O)(=O)O)oc2c1C(=O)C(=O)c1c-2ccc2c1CCCC2(C)C`, for which, in test [1], the Potency was 10 µM (active). Further, the Potency entry in test [2] and in test [3] was “inactive” in each case. In addition, the activity change, negative = inhibition in test [4] was 4.38% (inactive). Moreover, the max response in test [4] (setting [9]) is 7.96%; in test [4] (setting [10]), 15.5%.

As to `CCOC(=O)OC(C)OC(=O)C1N2C(=O)C(NC(=O)C(N)c3ccccc3)C2SC1(C)C` (stereo not drawn), the Potency entry in test [3], in test [5] and in test [6] was “inactive” in each case. In addition, the activity change, negative = inhibition in test [4] was 6.11% (inactive). Further, the max response came out at 21.6% in test [4] (setting [9]) and 29.1% in test [4] (setting [10]).

For the compound `C=C1C[C@@]23C[C@@]1(O)CC[C@@H]2[C@]12C=C[C@@H](O)[C@](C)(C(=O)O1)[C@@H]2[C@@H]3C(=O)O`, the activity change, negative = inhibition in test [4] is -1.64% (inactive). Besides, the max response came out at 0.496% in test [4] (setting [9]) and 0.595% in test [4] (setting [10]). For the same compound, the compound was called inactive in test [7].

On to `O=C(/C=C/c1ccc(O)c(O)c1)O[C@@H]1C[C@@](O)(C(=O)O)C[C@H](O)[C@@H]1O`, for which the Potency result in test [1] is “inactive”. Further, in test [4], the activity change, negative = inhibition is -7.73% (inactive). Further, the max response was 3.01% in test [4] (setting [9]) and -5.95% in test [4] (setting [10]). The compound was called inactive in test [7].

In the case of `CCOC(=O)C(CCc1ccccc1)NC(C)C(=O)N1C(C(=O)O)CC2CCCC21` (stereo not drawn), the Potency entry in test [5] and in test [6] was “inactive” each time. In addition, the activity change, negative = inhibition in test [4] is 8.81% (inactive). The max response in test [4] (setting [9]) came out at 13.5%; in test [4] (setting [10]) it was 25.8%.

Regarding `O=C(O)CCCC[C@@H]1SC[C@H]2NC(=O)N[C@@H]12`, the Potency result in test [1] was “inactive”. Also, the activity change, negative = inhibition in test [4] was 6.17% (inactive). Also, the max response was found to be 12.9% in test [4] (setting [9]) and 23.3% in test [4] (setting [10]). Moreover, the compound was called inactive in test [7].

Turning to `CO/N=C(\C(=O)NC1C(=O)N2C(C(=O)OCOC(=O)C(C)(C)C)=C(/C=C\c3scnc3C)CSC12)c1csc(N)n1` (stereo not drawn), the Potency entry in test [3], in test [5] and in test [8] was “inactive” throughout. Also, in test [4], the activity change, negative = inhibition was 12.3% (inactive). The max response in test [4] (setting [9]) was -4.33%; in test [4] (setting [10]), 11.5%.

For the compound `COc1ccc2c(c1)O[C@@H]1c3ccc(OC)cc3OCC21` (stereo partly drawn), the Potency result in test [3], in test [5] and in test [6] was “inactive” in each case. Further, the activity change, negative = inhibition in test [4] was 3.42% (inactive). For the same compound, the max response worked out at 4.03% in test [4] (setting [9]) and 9.6% in test [4] (setting [10]).

With `CCC(C)C(=O)O[C@H]1C[C@@H](C)C=C2C=C[C@H](C)[C@H](CC[C@@H]3C[C@@H](O)CC(=O)O3)C21` (stereo partly drawn), the activity change, negative = inhibition in test [4] is -9.81% (inactive). For the same compound, the max response was 22% in test [4] (setting [9]) and 13.2% in test [4] (setting [10]). Besides, the call in test [7] was inactive.

For `CC(=O)OC1CC2C(C)(C)C(O)CC[C@@]2(C)C2CC[C@@]3(C)C(c4ccoc4)OC(=O)C4OC43[C@]12C` (stereo partly drawn), the Potency in test [1] is 2.51 µM (active). The Potency entry in test [2], in test [3] and in test [5] was “inactive” in each case. Moreover, the activity change, negative = inhibition in test [4] is -20.5% (inactive). Besides, the max response in test [4] (setting [9]) was -7.63%; in test [4] (setting [10]), -27.3%.

With `C/C(=C\CO)CCC(C)CCCC(C)CCCC(C)C` (stereo not drawn), the Potency result in test [1], in test [3] and in test [5] was “inactive” in each case. The activity change, negative = inhibition in test [4] is 6.09% (inactive). Further, the max response in test [4] (setting [9]) turned out to be 8.07%; in test [4] (setting [10]), 14.9%.

As for `COc1c(-c2coc3cc4c(cc3c2=O)CC(O)C(C)(C)O4)ccc2c1C=CC(C)(C)O2` (stereo not drawn), the Potency result in test [1], in test [3] and in test [5] was “inactive” each time. The Potency in test [2] was 2.51 µM (active); in test [4] it was 70.8 nM (active). Also, the max response is -20.3% in test [4] (setting [9]) and -70.3% in test [4] (setting [10]).

As to `CC12CCCC(O)(C1)C1CC(C)(C)C1CC2` (stereo not drawn), the Potency entry in test [1] and in test [3] was “inactive” in each case. Also, in test [4], the activity change, negative = inhibition is 4.18% (inactive). Besides, the max response in test [4] (setting [9]) is -0.674%; in test [4] (setting [10]), 2.69%.

With `CC(=O)C1CCC2C3CCC4=CC(=O)CC[C@@]4(C)C3CC[C@]12C` (stereo partly drawn), the Potency entry in test [1], in test [3] and in test [5] was “inactive” in each case. Besides, the activity change, negative = inhibition in test [4] was 4.88% (inactive). Moreover, the max response was determined as 4.44% in test [4] (setting [9]) and 13.5% in test [4] (setting [10]).

As for `CC1OC(n2cc(F)c(=O)[nH]c2=O)C(O)C1O` (stereo not drawn), the Potency result in test [1], in test [3] and in test [5] was “inactive” in each case. In addition, the activity change, negative = inhibition in test [4] was 5.38% (inactive). Also, the max response in test [4] (setting [9]) amounted to 14%; in test [4] (setting [10]) it was 19.9%.

As for `CC1=CCc2c(cc3oc(C)cc(=O)c3c2O)OC1`, in test [1], the Potency was 25.1 µM (active). Further, the Potency entry in test [3] is “inactive”. For the same compound, the activity change, negative = inhibition in test [4] is 15.7% (inactive). Also, the values for the max response in test [4] (setting [9]) and in test [4] (setting [10]) were 14.5% and 19.5%, respectively.

Consider `COc1ccc2c(c1)OCC(Cc1ccc(O)c(OC)c1)C2=O` (stereo not drawn), for which the Potency in test [1] is 2 µM (active). The Potency result in test [3] and in test [5] was “inactive” in each case. Also, the activity change, negative = inhibition in test [4] was 13.3% (inactive). The max response came to 8.4% in test [4] (setting [9]) and 29.2% in test [4] (setting [10]).

In the case of `COc1ccc(/C=C/C(=O)c2ccc(O)cc2O)cc1`, the Potency in test [1] was 2.51 µM (active). For the same compound, the Potency entry in test [3] and in test [5] was “inactive” each time. In test [4], the activity change, negative = inhibition is 5.71% (inactive). For the same compound, the max response came out at 11.7% in test [4] (setting [9]) and 19.5% in test [4] (setting [10]).

For the compound `CC1=CC(=O)C2C(C)(C)CCC[C@@]2(C)[C@@]1(O)CCc1ccoc1` (stereo partly drawn), in test [1], the Potency is 15.8 µM (active). Besides, the Potency result in test [2], in test [3] and in test [5] was “inactive” each time. For the same compound, the activity change, negative = inhibition in test [4] is -1.73% (inactive). The results for the max response in test [4] (setting [9]) and in test [4] (setting [10]) were 10.7% and 10.8%, respectively.

For the compound `COc1ccccc1-c1cc(=O)c2cccc(OC)c2o1`, the Potency in test [1] was 20 µM (active). For the same compound, the Potency entry in test [2] and in test [5] was “inactive” throughout. Besides, in test [4], the activity change, negative = inhibition is 6.98% (inactive). The max response in test [4] (setting [9]) is 13.5%; in test [4] (setting [10]), 23.2%.

For the compound `O=c1cc(-c2ccc(O)cc2)oc2cc(OC3OC(CO)C(O)C(O)[C@H]3O[C@@H]3OC[C@@](O)(CO)C3O)cc(O)c12` (stereo partly drawn), the Potency result in test [1], in test [3] and in test [5] was “inactive” in each case. Further, the activity change, negative = inhibition in test [4] was 1.57% (inactive). The max response in test [4] (setting [9]) came to 23.4%; in test [4] (setting [10]), 26.6%.

For `C/C=C(\C)C(=O)OC1c2c(ccc3ccc(=O)oc23)OC(C)(C)C1OC(C)=O` (stereo not drawn), the Potency in test [1] was 25.1 µM (active). The Potency result in test [2], in test [3] and in test [5] was “inactive” throughout. Further, in test [4], the activity change, negative = inhibition was -20.9% (inactive). Besides, the max response was -0.795% in test [4] (setting [9]) and -21.2% in test [4] (setting [10]).

On to `CO[C@@]1(NC(=O)CSCC#N)C(=O)N2C(C(=O)O)=C(CSc3nnnn3C)CSC21` (stereo partly drawn), for which the Potency result in test [1], in test [3] and in test [5] was “inactive” each time. For the same compound, the activity change, negative = inhibition in test [4] was 5.21% (inactive). Further, the results for the max response in test [4] (setting [9]) and in test [4] (setting [10]) were 4.52% and 12.5%, respectively.
